Test results as given in PubChem BioAssay (NCATS).
Records with an inconclusive call do not appear. A number with no mark means an inactive call. The source made the active and inactive calls. The call rests on the fitted dose curve; in most records, active means well fitted cell-killing curve with a large enough effect; inconclusive means small, poorly fitted or top-dose-only effect, or effect the other way; inactive means flat fitted curve, though single readings scatter.
On the % scale 0 is the no-effect control and ±100 the full control effect; potency means the concentration at half of the fitted maximal effect.

Each compound was assayed on OV90 (assay: Primary qHTS to identify gynecologic anti-cancer compounds using libraries of approved drugs and bioactive compounds (AID 1345084; further: nearly all actives have a fitted effect of over 55% in size)). Conditions: Gynecologic cancer cell panel viability, ATPlite luminescence, 48 h; series mostly up to 57.5 µM; activity change, negative = cytotoxicity: at the top concentration.
Outline: (§1)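 Luminescence from the ATPlite ATP-monitoring reagent indicates viable cell number; lower signal means cytotoxicity. Cells received compound 16 h after seeding and were exposed for 48 h across five concentrations.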
In the case of CCNC(=O)C#Cc1ccc2c(C(=Nc3ccc(CN(C)C)cc3)c3ccccc3)c(O)[nH]c2c1, the Potency was 0.447 µM (active).
In the case of Cc1ccc(-c2ncccn2)c(C(=O)N2C[C@H](COc3ccc(F)cn3)CC[C@H]2C)c1, the “activity change, negative = cytotoxicity” value was -26.6%.
In the case of COc1cc2ncnc(Oc3ccc(CC(=O)Nc4cnn(C(C)C)c4)cc3)c2cc1OC, the “activity change, negative = cytotoxicity” value was 5.52%.
With CC(C)(O)C1Cc2c(ccc(C(=O)CCc3ccccc3)c2O)O1 (stereo not drawn) the Potency was 11.2 µM (active).
CC(CCC1(O)OC2CC3C4CC=C5CC(O[C@@H]6O[C@H](CO)[C@@H](O[C@@H]7O[C@@H](C)[C@H](O)[C@@H](O)[C@H]7O)[C@H](O)[C@H]6O[C@@H]6O[C@@H](C)[C@H](O)[C@@H](O)[C@H]6O)CCC5(C)C4CCC3(C)C2C1C)CO[C@@H]1O[C@H](CO)[C@@H](O)[C@H](O)[C@H]1O (stereo partly drawn) showed an activity change, negative = cytotoxicity of -6.71% [at 11.6 µM].
For CC(C)NC(=O)N1CC[C@H](N=C2Nc3cc(F)ccc3N(CC(F)F)c3ccc(Cl)cc32)C1, the activity change, negative = cytotoxicity was 1.89% [at 11.6 µM].
For O=C(Nc1nnc(-c2ccc3c(c2)OCCO3)o1)C1CCCCC1, the “activity change, negative = cytotoxicity” value was -7.02%.
CC(C)c1cccc(C(C)C)c1NC(=O)Nc1ccc(Sc2ccc([N+](=O)[O-])cc2)cc1 was tested, and the “activity change, negative = cytotoxicity” value was 0%.
CC(C)(C)[C@H](NC(=O)c1ccc(N)c(Cl)c1)C(=O)N1CCC[C@H]1C(=O)N[C@H](C#N)CC(=O)O was tested, and the “activity change, negative = cytotoxicity” value was -13.5%.
For C=C1CC[C@@H]2[C@](C)(CO)[C@H](O)CC[C@@]2(C)[C@@H]1CC(=O)C1=CCOC1=O, the “activity change, negative = cytotoxicity” value was -11.6% [at 38.5 µM].
For O=c1cc(N2CCOCC2)nc2c3ccccc3ccn12, the “activity change, negative = cytotoxicity” value was 4.2%.
With COc1cc(CCO)ccc1O[C@@H]1O[C@H](CO)[C@@H](O)[C@H](O)[C@H]1O the “activity change, negative = cytotoxicity” value was 0.73% [at 38.5 µM].
With CC(=O)O[C@H]1CC[C@]2(C)[C@H]3CC[C@]4(C)Oc5oc(C)cc(=O)c5C[C@H]4[C@]3(C)CC[C@H]2C1(C)C the “activity change, negative = cytotoxicity” value was 0.615% [at 25.3 µM].
For Cc1cc2ncc(C(=O)NCC(C)(C)NCC(=O)N3CCC[C@H]3C#N)cn2n1, the “activity change, negative = cytotoxicity” value was -25.5%.
COCc1c(Cl)ccc2c1CC[C@H]2c1ncc[nH]1 was tested, and the “activity change, negative = cytotoxicity” value was -5.82%.

What follows are compounds tested on PA-1 in the same assay as above. Conditions: Gynecologic cancer cell panel viability, ATPlite luminescence, 48 h; series mostly up to 57.5 µM; activity change, negative = cytotoxicity: at the top concentration.
Outline: as §1
In the case of CC(=O)CC(=O)Nc1ccc(Cl)c(C(F)(F)F)c1, the “activity change, negative = cytotoxicity” value was 0.518%.
In the case of CCCOc1ccc(CCc2nc3cc(-c4c(C)noc4C)ccc3n2CCN2CCOCC2)cc1, the “activity change, negative = cytotoxicity” value was -7.93%.
With N#Cc1ccc(COc2ccc(-c3cccc4nc(NC(=O)C5CC5)nn34)cc2)cn1 the “activity change, negative = cytotoxicity” value was 0.572%.
With Nc1ncnc2c1c(-c1ccc(Oc3ccccc3)cc1)nn2[C@@H]1CCCNC1 the Potency was 25.1 µM (active).
In the case of CC1(C)CN(C(=O)c2ccc(-c3cccc4nc(NC(=O)C5CC5)nn34)cc2)C1, the “activity change, negative = cytotoxicity” value was -0.327%.
In the case of CCC(C)C(=O)OC1C(C)C2(O)C(C=C(CO)CC3(O)C(=O)C(C)=CC32)C2C(C)(C)C12OC(=O)C(C)C (stereo not drawn), the “activity change, negative = cytotoxicity” value was -37.4% [at 25.3 µM].
CCC(C)(OC(C)=O)C(=O)O[C@H]1[C@H](OC(C)=O)[C@]2(CO)[C@H](O)[C@H](O)[C@]3(C)C(=CCC4[C@@]5(C)CC[C@H](O[C@@H]6O[C@H](C(=O)O)[C@@H](O)[C@H](O[C@@H]7OC[C@H](O)[C@H](O[C@@H]8OC[C@H](O)[C@H](O)[C@H]8O)[C@H]7O)[C@H]6O[C@@H]6O[C@H](CO)[C@@H](O)[C@H](O)[C@H]6O)C(C)(C)C5CC[C@]43C)[C@@H]2CC1(C)C (stereo partly drawn) was tested, and the activity change, negative = cytotoxicity was -11.2% [at 6.55 µM].
For O=C(c1ccccc1)c1c(O)cc(O)cc1O[C@@H]1O[C@H](CO)[C@@H](O)[C@H](O)[C@H]1O, the Potency was 11.2 µM (active).
In the case of CCOC(=O)c1csc(Nc2ccc(Cl)cc2)n1, the “activity change, negative = cytotoxicity” value was -20.1%.
With FC(F)(F)c1ccccc1-c1cc(C(F)(F)F)c2nc(C3=NOC4(CCCCC4)C3)[nH]c2c1 the “activity change, negative = cytotoxicity” value was 3.76%.
In the case of Cc1ccc(-c2c(C(=O)CCl)n(CCCO)c3ncnc(N)c23)cc1, the “activity change, negative = cytotoxicity” value was -0.967%.
For Cc1ccc(-c2ncccn2)c(C(=O)N2C[C@H](COc3ccc(F)cn3)CC[C@H]2C)c1, the “activity change, negative = cytotoxicity” value was -28.4%.
COc1cc2ncnc(Oc3ccc(CC(=O)Nc4cnn(C(C)C)c4)cc3)c2cc1OC was tested, and the “activity change, negative = cytotoxicity” value was 20.6%.
In the case of O=C(Nc1ccnc(NC(=O)C2CC2)c1)c1c(Cl)cccc1Cl, the Potency was 15.8 µM (active).
CC(C)(O)C1Cc2c(ccc(C(=O)CCc3ccccc3)c2O)O1 (stereo not drawn) was tested, and the Potency was 12.6 µM (active).
In the case of CC(C)NC(=O)N1CC[C@H](N=C2Nc3cc(F)ccc3N(CC(F)F)c3ccc(Cl)cc32)C1, the activity change, negative = cytotoxicity was -24.1% [at 11.6 µM].
O=C(Nc1nnc(-c2ccc3c(c2)OCCO3)o1)C1CCCCC1 was tested, and the “activity change, negative = cytotoxicity” value was -29.7%.
For CC(C)c1cccc(C(C)C)c1NC(=O)Nc1ccc(Sc2ccc([N+](=O)[O-])cc2)cc1, the “activity change, negative = cytotoxicity” value was -1.56%.
